The structures appear in SMILES notation. This is part of a sample that, as a whole, favours compounds with a hit. Of some 83,000 tested, about 20% had one in any assay.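 Single-concentration screen, 48 h exposure, 96-well plates. Endpoint: percent growth. Below 10 = active.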 The source made the active and inactive calls.

This assay relates to UACC-257 melanoma. In words: NCI-60 one-dose screen, 48 h (100 = growth as untreated, 0 = no growth, -100 = all killed). The conditions noted are these: 10 µM unless noted.
With `O=C1/C(=C/c2ccccc2)SC(=Nc2ccccc2)N1Nc1ccccc1`, the growth was 10.5% (inactive). To `COc1cnc2c(c1)C(=O)c1c-2n(CCCNC(C)C)c(=O)c2cc(Cl)ccc12` belongs 48.2% (inactive). The same measure for `CCSCC1CC(O)(c2ccccc2)C(c2ccccc2)C(c2ccc(F)cc2)O1` (centres undefined): 4.92% (active); for `CN1C(=O)C(C2=NNC(c3ccccc3C(=O)O)C2)C(=O)N(C)C1=O` (centres undefined): 97.1% (inactive). On to `NC(N)=NC1CCCCC1`, for which the growth was 90.6% (inactive). On to `COc1ccc(C(=O)OC2C(OC3C(O)COC(O[C@H]4C[C@H]5[C@@H]6CC=C7C[C@@H](O)CC[C@]7(C)[C@H]6CC[C@]5(C)[C@H]4[C@H](C)C(=O)CCC(C)C)C3OC(C)=O)OCC(O)C2O)cc1` (some centres undefined), for which the growth was -60.3% (active). The same measure for `CC(C)(C)c1ccc(OC(=O)Nc2ccccc2)cc1`: 99.5% (inactive); for `CN1C2CCC1/C(=C\c1ccc(F)cc1)C(=O)/C2=C/c1ccc(F)cc1`: 25.8% (inactive).

With `CCCCOC(=O)c1cc(O)c(O)c(O)c1`, the growth was 96.4% (inactive).

On to `CCOC(=O)C1OC2(CCCC2)OC1C(=O)OCC` (centres undefined), for which the growth was 97.7% (inactive). To `O=C(Nc1cccc(-n2ccc3c(NC(=O)c4ccccc4)nccc32)c1)c1ccc(N2CCOCC2)c(C(F)(F)F)c1` belongs 58% (inactive); to `CCN(CC)CCCC(C)Nc1c(-c2ccccc2)cnc2cc(Cl)ccc12` (centres undefined), -26.6% (active). To `O=C1C=CN2C(=O)CC=CC2[C@@H]1O` (some centres undefined) belongs 108% (inactive); to `CC(=O)O[C@@H]1CC2C(C)(C)CCCC2(C)C2=C1C(=O)C(C(C)C)=CC2=O` (some centres undefined), -52% (active). To `O=C(Nc1ccc(-n2ccc3c(NC(=O)c4ccccc4)nccc32)cc1)c1ccc(N2CCOCC2)c(C(F)(F)F)c1` belongs 55% (inactive); to `COc1cc(/C=C/c2cc(/C=C/c3ccc(O)c(OC)c3)n(C(=O)Nc3ccc(F)c(Cl)c3)n2)ccc1O`, -15.9% (active); to `COc1cc(OC)c2sc(-c3ccc(-n4cncc4-c4ccc(OC)c(N)c4)cc3)nc2c1`, 94.3% (inactive). For the compound `COc1ccc(C2=NNC(c3ccc(Oc4nc5c(c(=O)n(C)c(=O)n5C)n4C)c(OC)c3)C2)cc1` (centres undefined), the growth was 97.8% (inactive). To `NS(=O)(=O)c1ccc(CCn2c(SCC(=O)N/N=C/c3cccnc3)nc3ccccc3c2=O)cc1` belongs 107% (inactive).

On to `O=C(NNC(=O)c1cccc(Cl)c1)c1ccccc1`, for which the growth was 110% (inactive).

`N=c1nc(N2CCCCC2)cc(N)n1O`: the growth is 99.8% (inactive). In the case of `Cc1ccc(C)c(NC(=O)c2sc3c(=O)[nH]cnc3c2C)c1`, the growth was 94.5% (inactive). The same measure for `C=CCOC(=O)C1=C(C)NC2=C(C(=O)CCC2)C1c1ccc(F)cc1` (centres undefined): 92.8% (inactive). The same measure for `COc1ccc(-c2cnc(-c3ccncc3-c3cccc(OC)c3)o2)cc1`: 83.6% (inactive); for `O=C(Nc1ccncc1)C(=O)c1cn(S(=O)(=O)c2cccc(Cl)c2F)c2ccccc12`: 89.6% (inactive). `Cc1ccccc1Nc1n[nH]c(Cc2ccccc2)n1`: the growth is 92.7% (inactive). For `Oc1ccccc1-c1nnc(COc2ccc(Cl)cc2Cl)o1`, the growth is 58.9% (inactive).

For `CS(=O)(=O)c1ccc(C(=O)N/N=C/c2ccccc2O)cc1`, the growth is 22.6% (inactive). Consider `CCCCCCCCCCCCCCCCCC(=O)OCCCCCCCCCCCCC`, for which the growth is 108% (inactive). The same measure for `COc1cc(C2CC(c3ccc(C)cc3)=NN2C=O)ccc1Oc1nc2c(c(=O)n(C)c(=O)n2C)n1C` (centres undefined): -31.3% (active); for `COc1cc(C2CC(c3ccccc3)=NN2C=O)ccc1Oc1ccnc2cc(Cl)ccc12` (centres undefined): 31.6% (inactive); for `NC(N)=N/N=C/c1ccc(Cl)cc1`: 80.7% (inactive).

For `O=c1c2cc(Cl)ccc2oc2ccc(OCCCCCN3CCCCC3)cc12`, the growth was -26.2% (active). The same measure for `COc1cc(Cl)cc(-c2nn(C(=O)NCCN3CCOCC3)cc2-c2ccncc2)c1`: 81.7% (inactive).

On to `COc1ccc2nc3ccccc3c(NCc3ccc(Cl)cc3)c2c1`, for which the growth was -52.2% (active). `CN1C(=O)N(C)C2C1NN=c1s/c(=C\c3ccc(C(F)(F)F)cc3)c(=O)n12` (centres undefined): the growth was 44.6% (inactive). To `C=C1C(=O)O[C@H]2[C@H]1CC/C(COC(=O)NCc1cn(C)c3ccccc13)=C\CC[C@@]1(C)O[C@@H]21` belongs -15% (active); to `c1csc(-c2cnc3nonc3n2)c1`, 75.3% (inactive). The same measure for `Nc1nc(NC2CC2)cc(-c2cccc(Cl)c2Cl)n1`: 49.8% (inactive).

The record behind these values is PubChem BioAssay (NCI).
